The results in this text go back to the supplement of paper PMC8728848.

Common to all, as to experiment: glycan array binding signal (z-score within array); higher = stronger binding
Holding throughout (conditions): glycan notation: IUPAC condensed, linker removed

Experiment [1] addresses Fuc(a1-2)Gal(b1-3)GlcNAc(b1-3)Gal(b1-4)Glc. The procedure, abridged:
(§1)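 Negative Z-scores can be read as non-binding. The Z-score is calculated within each array and then averaged across arrays of one protein sequence at different concentrations or buffers and across linkers. Arrays, 3228 in all, were curated from the Consortium for Functional Glycomics database and kept only where the protein sequence was available.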

In experiment [2] the target is Fuc(a1-2)Gal(b1-4)Glc. The procedure, abridged: as §1
In experiment [3] the target is Fuc(a1-2)Gal(b1-4)GlcNAc(b1-3)GalNAc. The procedure, abridged:
as §1

Experiment [4] has as its target Fuc(a1-2)Gal6S(b1-3)GlcNAc. Put shortly: as §1
The target of experiment [5] is Fuc(a1-2)[Gal(a1-3)]Gal(b1-4)[Fuc(a1-3)]GlcNAc. The procedure, abridged: as §1
For experiment [6], the target named is Fuc(a1-2)[GalNAc(a1-3)]Gal(b1-3)GalNAc(b1-3)Gal(a1-4)Gal(b1-4)Glc. The procedure, abridged:
as §1

For experiment [7], the target named is Fuc(a1-2)[GalNAc(a1-3)]Gal(b1-4)GlcNAc(b1-2)Man(a1-3)[Fuc(a1-2)[GalNAc(a1-3)]Gal(b1-4)GlcNAc(b1-2)Man(a1-6)]Man(b1-4)GlcNAc(b1-4)GlcNAc. Put shortly: as §1
The target of experiment [8] is Fuc(a1-3)[Gal(b1-4)]GlcNAc(b1-3)GalNAc. The procedure, abridged:
as §1

The target in experiment [9] is Gal(a1-3)Gal(b1-4)GlcNAc(b1-2)Man. The procedure, abridged:
as §1

In experiment [10] the target is Gal(a1-4)GlcNAc. Put shortly: as §1
The target in experiment [11] is Gal(b1-3)Gal(b1-4)GlcNAc. Put shortly:
as §1

For experiment [12], the target named is Gal(b1-3)GalNAc(b1-3)Gal. The procedure, abridged: as §1
Experiment [13] has as its target Gal(b1-3)GalNAc(b1-4)Gal(b1-4)Glc. Put shortly:
as §1

The target in experiment [14] is Gal(b1-3)GalNAc(b1-4)[Neu5Ac(a2-3)]Gal(b1-4)Glc. The procedure, abridged:
as §1

Experiment [15] concerns the target Gal(b1-3)[Neu5Ac(a2-6)]GalNAc. The procedure, abridged: as §1
The target in experiment [16] is Gal(b1-4)GlcNAc(b1-2)Man(a1-3)[Gal(b1-4)GlcNAc(b1-2)Man(a1-6)]Man(b1-4)GlcNAc(b1-4)GlcNAc. The procedure, abridged: as §1
The target in experiment [17] is Gal(b1-4)GlcNAc(b1-2)Man(a1-3)[Man(a1-6)]Man(b1-4)GlcNAc(b1-4)GlcNAc. Put shortly: as §1
Experiment [18] concerns the target Gal(b1-4)GlcNAc(b1-2)[Gal(b1-4)GlcNAc(b1-6)]Man(a1-6)[Gal(b1-4)GlcNAc(b1-2)Man(a1-3)]Man(b1-4)GlcNAc(b1-4)[Fuc(a1-6)]GlcNAc. The procedure, abridged:
as §1

Experiment [19] concerns the target Gal(b1-4)GlcNAc(b1-3)Gal(b1-3)GlcNAc. The procedure, abridged: as §1
For experiment [20], the target named is Gal(b1-4)GlcNAc(b1-3)Gal(b1-4)GlcNAc. Put shortly:
as §1

The target in experiment [21] is Gal(b1-4)GlcNAc(b1-3)Gal(b1-4)GlcNAc(b1-3)Gal(b1-4)GlcNAc(b1-3)Gal(b1-4)GlcNAc(b1-3)Gal(b1-4)GlcNAc(b1-2)Man(a1-3)[Gal(b1-4)GlcNAc(b1-3)Gal(b1-4)GlcNAc(b1-3)Gal(b1-4)GlcNAc(b1-3)Gal(b1-4)GlcNAc(b1-3)Gal(b1-4)GlcNAc(b1-2)Man(a1-6)]Man(b1-4)GlcNAc(b1-4)GlcNAc. Put shortly:
as §1

The target in experiment [22] is Gal3S(b1-3)[Fuc(a1-4)]GlcNAc. The procedure, abridged: as §1
For experiment [23], the target named is Gal3S(b1-4)Glc. The procedure, abridged: as §1
For experiment [24], the target named is Gal6S(b1-3)GlcNAc6S. The procedure, abridged: as §1

This is one part of a sample in which the strongest signals are shown more often than they occur.

B1: Epa1to9 (Candida glabrata) (protein)
chain: MGSSHHHHHHSSGLVPRGSHMTSSNDISLASKDPTTFPLGCSPDITTPKKGLSMELYSYDFRKKGSYPCWDAAYLDPNYPRTGYKSHRLLAKVDGVTGNINFYYHATKGCTPQLGHLPASYNYPKPLTMTNFTMLLYGYFRPKVTGFHTFTISADDLLFVNFGAGNAFDCCRRDSSADHFGNYQAYAIWGSKTAKDELTVHLDAGVYYPIRLFYNNRDYHGALSFTFKTESNENTVSDFSEYFFSLDDTEEGCPGLISYD
Turning to B1, the “glycan array binding signal (z-score)” value was -0.354 in experiment [1]; -0.307 in experiment [2]; -0.34 in [3]; 0.035 in experiment [4]; -0.276 in experiment [5]; -0.349 in experiment [6]. The “glycan array binding signal (z-score)” value is -0.318 in experiment [7]; -0.293 in experiment [8]; 0.008 in experiment [9]; 1.94 in experiment [10]; 4.22 in experiment [11]; 3.67 in experiment [12]. In addition, the “glycan array binding signal (z-score)” value was 4.67 in experiment [13]; 2.83 in experiment [14]; 4.47 in experiment [15]; 1.17 in experiment [16]; -0.161 in experiment [17]; 3.13 in [18]. The “glycan array binding signal (z-score)” value in [19] was -0.107; in experiment [20], -0.064; in [21], 0.122; in experiment [22], -0.345; in experiment [23] it was -0.283; in experiment [24], 4.86.
